Laboratory results taken from PubChem BioAssay AID1159580 (chemical genetic matrix, 2015).
The campaign covered roughly 5,500 compounds. About 2,000 (36%) were called active. Inconclusive results (about 18%) are left out. Cut-off read from the data, not from the text of the source: active = normalized growth mostly below about 0.91 (no sharp cut-off); inconclusive = no clear call, values can overlap the other calls; inactive = mostly above about 0.92. Some of the results follow.

Assay: chemical genetic growth profiling, strain panel (AID 1159580);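 note: tested at 20 µM; growth read once vehicle control cultures reached saturation at 30 °C; 1 = growth at the plate median or of vehicle wells; lower values mean less growth of the strain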
Details: S. cerevisiae deletion strains, growth OD

Measured: normalized growth

CC/C=C\C/C=C\C/C=C\C/C=C\C/C=C\CCCC(=O)OCC
inactive: locus YHR030C, strain SLT2, stronger effect = lower value 0.979 | locus YHR079C, strain IRE1, stronger effect = lower value 0.924 | locus YJL095W, strain BCK1, stronger effect = lower value 0.945 | locus YJR066W, strain TOR1, stronger effect = lower value 0.94 | locus YLR113W, strain HOG1, stronger effect = lower value 0.902 | locus YNL183C, strain NPR1, stronger effect = lower value 0.927 | locus YOR231W, strain MKK1, stronger effect = lower value 0.949 | locus YPL256C, strain CLN2, stronger effect = lower value 0.897
